Assay results from PubChem BioAssay (Tox21).
Values joined by “and” are separate entries in the source; they are usually repeats but may differ in a detail not shown here. Equal values may be shown once. Records with an inconclusive call do not appear. Where a call stands in place of a potency, no number is given. A structure can be active in one record and inactive in another. Active and inactive are the calls of the source. Calls follow the shape of the full dose curve.

Test: Nuclear factor erythroid 2-related factor 2/antioxidant responsive element (Nrf2/ARE) small molecule agonists: luciferase reporter gene qHTS assay in human keratinocytes (AID 1919969); also: nearly all actives have a fitted effect of over 35% in size
Potency is read from the fitted curve at half-maximal effect.

| SMILES | Potency |
| --- | --- |
| Cc1cccc(N=Nc2ccc(N(C)C)cc2)c1 | 247 nM (active) and 1.72 µM (active) |
| O=[N+]([O-])/N=C1\NCCN1Cc1ccc(Cl)nc1 | inactive |
| O=C(Cl)c1ccccc1 | inactive |
| Oc1c(Br)cc(Br)cc1Br | inactive |
| O=C(O)C(F)(F)C(F)(F)C(F)(F)C(F)(F)C(F)(F)C(F)(F)C(F)(F)F | inactive |
| ClC(Cl)=C(Cl)C(Cl)=C(Cl)Cl | inactive |
| CC(C)(O)C(=O)Nc1ccc([N+](=O)[O-])c(C(F)(F)F)c1 | inactive |
| O=S(=O)(O)OOS(=O)(=O)O | inactive |
| O=S1OCC2C(CO1)C1(Cl)C(Cl)=C(Cl)C2(Cl)C1(Cl)Cl (configuration not stated) | inactive |
| OC[C@@H](O)[C@H]1O[C@@H]2O[C@H](C(Cl)(Cl)Cl)O[C@@H]2[C@H]1O | inactive |
| COc1ccc(C=O)cc1OC | 69.3 µM (active) and inactive |
| N#Cc1cc(Br)c(O)c(Br)c1 | inactive |
| O=C1C(Cl)=C(Cl)C(=O)C(Cl)=C1Cl | 4.84 µM (active) and 9.69 µM (active) |
| CNC(=O)NC(O)C(Cl)(Cl)Cl (configuration not stated) | inactive |
| NC1(c2ccccc2)CCCCC1 | inactive |
| CN(C)C(=O)Cl | inactive |
| O=C1c2ccccc2C(=O)N1SC(Cl)(Cl)Cl | 15.1 µM (active) and 7.7 µM (active) |
| COC(=O)c1sccc1S(=O)(=O)NC(=O)Nc1nc(C)nc(OC)n1 | inactive |
| COC(=O)Nc1cccc(OC(=O)Nc2cccc(C)c2)c1 | 13.7 µM (active) and inactive |

| SMILES | Potency |
| --- | --- |
| N#Cc1ccccc1N | inactive |
| Nc1cc(Cl)cc(Cl)c1 | inactive |
| C=CCO | inactive |
| C[N+]1(C)CCCCC1 | inactive |
| OC[P+](CO)(CO)CO | inactive |
| CCC[CH2][Sn]([Cl])([CH2]CCC)[CH2]CCC | 244 nM (active) and 486 nM (active) |
| N#CCC#N | 61.1 µM (active) |
| O=C(NCO)NCO | inactive |
| COCC(=O)N(c1c(C)cccc1C)N1CCOC1=O | inactive |
| O=C(O)C1C(C(=O)O)C2(Cl)C(Cl)=C(Cl)C1(Cl)C2(Cl)Cl (configuration not stated) | inactive |
| O=C(NCc1cccnc1)Nc1ccc([N+](=O)[O-])cc1 | inactive |
| Cc1cc(O)ccc1Cl | inactive |
| CN=C=O | inactive |
| C=C1CC[C@@]2(O)[C@H]3Cc4ccc(O)c5c4[C@@]2(CCN3CC2CC2)[C@H]1O5 | inactive |
| CCNc1nc(NC(C)C)nc(OC)n1 | inactive |
| NC(=O)OCCCc1ccccc1 | inactive |
| O=P(O)(Oc1ccccc1)Oc1ccccc1 | inactive |
| Cc1cccc(N)c1N | 2.35 µM (active) and 48.6 µM (active) |
| CCCCOC(=O)COC(=O)c1ccccc1C(=O)OCCCC | inactive |

| SMILES | Potency |
| --- | --- |
| CC(C)(C)CC(C)(C)c1ccc(O)cc1 | inactive |
| Clc1ccc(C2(Cn3cncn3)OCCO2)c(Cl)c1 | inactive |
| O=C1C2(Cl)C3(Cl)C4(Cl)C(Cl)(Cl)C5(Cl)C3(Cl)C1(Cl)C5(Cl)C24Cl (configuration not stated) | inactive |
| ClCc1ccccc1CCl | 61.1 µM (active) |
| O=P1(N(CCCl)CCCl)NCCCO1 (configuration not stated) | inactive |
| CC(C)(C)OOC(C)(C)CCC(C)(C)OOC(C)(C)C | inactive |
| CCC(C)c1cc([N+](=O)[O-])cc([N+](=O)[O-])c1O (configuration not stated) | inactive |
| O=S(=O)(c1ccccc1)c1ccccc1 | inactive |
| CCN(CC)Cc1nccn1-c1ccc([N+](=O)[O-])cc1C(=O)c1ccccc1Cl | inactive |
| C#CCOS(=O)OC1CCCCC1Oc1ccc(C(C)(C)C)cc1 (configuration not stated) | 19.4 µM (active) and 19.3 µM (active) |
| Cc1cccc(C)c1NC(=O)CN1CCCC1=O | inactive |
| Oc1ccc(Cl)cc1Cc1ccccc1 | 22 µM (active) and inactive |
| CC(O)CCO (configuration not stated) | inactive |
| CC(C)C1(C)N=C(c2nc3ccccc3cc2C(=O)O)NC1=O (configuration not stated) | inactive |
| COS(=O)(=O)c1ccc(C)cc1 | inactive |
| CCCCCCCCCCCCCCn1cc[n+](C)c1 | inactive |
| N#CCc1ccccc1 | inactive |
| CC(C)(C#N)N=NC(C)(C)C#N | inactive |
| Oc1c(Cl)c(Cl)c(Cl)c(Cl)c1Cl | inactive |
